Reference: PubChem BioAssay AID1159580 (chemical genetic matrix, 2015)
Several values for one entry are separate records, joined by “and”; a condition that tells them apart may be missing. Equal values may be shown once. The campaign covered roughly 5,500 compounds. About 2,000 (36%) were called active. Not shown: some 18% with an inconclusive outcome. Rule as the data show it: active = normalized growth mostly below about 0.91 (no sharp cut-off); inconclusive = no clear call, values can overlap the other calls; inactive = mostly above about 0.92. The list shows a part of the results.

Assay: chemical genetic growth profiling, strain panel (AID 1159580);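 also: tested at 20 µM; growth read once vehicle control cultures reached saturation at 30 °C; 1 = growth at the plate median or of vehicle wells; lower values mean less growth of the strain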
Settings: S. cerevisiae deletion strains, growth OD

Measured: normalized growth

Nc1ccc(S(=O)(=O)Nc2ccc(Cl)nn2)cc1
inactive: locus YAL013W, strain DEP1, stronger effect = lower value 1.01 | locus YAL021C, strain ccr4, stronger effect = lower value 0.982 | locus YAL026C, strain drs2, stronger effect = lower value 0.996 | locus YAL030W, strain snc1, stronger effect = lower value 0.985 | locus YBL061C, strain skt5, stronger effect = lower value 0.984 | locus YBR009C, strain hhf1, stronger effect = lower value 0.994 | locus YBR021W, strain FUR4, stronger effect = lower value 0.977 | locus YBR023C, strain chs3, stronger effect = lower value 0.984 | locus YBR171W, strain sec66, stronger effect = lower value 0.976 | locus YBR229C, strain ROT2, stronger effect = lower value 0.995 | locus YBR231C, strain swc5, stronger effect = lower value 0.995 | locus YBR279W, strain paf1, stronger effect = lower value 0.998 | locus YCL011C, strain gbp2, stronger effect = lower value 0.987 | locus YCL016C, strain dcc1, stronger effect = lower value 0.971 | locus YCL029C, strain bik1, stronger effect = lower value 0.996 | locus YCL061C, strain MRC1, stronger effect = lower value 0.984 | locus YCL069W, strain vba3, stronger effect = lower value 0.993 | locus YCR088W, strain abp1, stronger effect = lower value 0.987 | locus YDL005C, strain med2, stronger effect = lower value 0.996 | locus YDL035C, strain GPR1, stronger effect = lower value 1.02 | locus YDL040C, strain nat1, stronger effect = lower value 0.992 | locus YDL074C, strain BRE1, stronger effect = lower value 0.978 | locus YDL101C, strain DUN1, stronger effect = lower value 1.01 | locus YDL134C, strain PPH21, stronger effect = lower value 1.01 | locus YDL185W, strain tfp1, stronger effect = lower value 1.01 | locus YDL192W, strain arf1, stronger effect = lower value 1.01 | locus YDR001C, strain nth1, stronger effect = lower value 0.987 | locus YDR069C, strain doa4, stronger effect = lower value 0.999 | locus YDR101C, strain arx1, stronger effect = lower value 0.961 | locus YDR137W, strain rgp1, stronger effect = lower value 0.996 | locus YDR150W, strain NUM1, stronger effect = lower value 0.999 | locus YDR159W, strain sac3, stronger effect = lower value 1.02 | locus YDR162C, strain NBP2, stronger effect = lower value 1.02 | locus YDR195W, strain ref2 0.968 | locus YDR297W, strain sur2, stronger effect = lower value 0.993 | locus YDR318W, strain mcm21, stronger effect = lower value 1 | locus YDR334W, strain swr1, stronger effect = lower value 0.984 | locus YDR335W, strain msn5, stronger effect = lower value 0.994 | locus YDR388W, stronger effect = lower value 1.01 | locus YDR392W, strain spt3, stronger effect = lower value 0.929 | locus YDR502C, strain sam2, stronger effect = lower value 1 | locus YEL003W, strain gim4, stronger effect = lower value 1 | locus YEL037C, strain rad23, stronger effect = lower value 0.991 | locus YEL061C, strain CIN8 (second series), stronger effect = lower value 0.992 | locus YEL061C, strain CIN8, stronger effect = lower value 1 | locus YER015W, strain faa2, stronger effect = lower value 0.973 | locus YER016W, strain bim1, stronger effect = lower value 1 | locus YER110C, stronger effect = lower value 1.01 | locus YER111C, strain swi4, stronger effect = lower value 0.986 | locus YER155C, strain BEM2 (second series), stronger effect = lower value 1 | locus YER155C, strain BEM2, stronger effect = lower value 0.998 | locus YER167W, strain BCK2, stronger effect = lower value 1.01 | locus YFR010W, strain ubp6, stronger effect = lower value 0.99 | locus YGL078C, strain dbp3, stronger effect = lower value 1 | locus YGL086W, strain mad1, stronger effect = lower value 0.988 | locus YGL167C, strain pmr1, stronger effect = lower value 0.983 | locus YGL173C, strain kem1, stronger effect = lower value 0.99 | locus YGL227W, strain vid30, stronger effect = lower value 0.979 | locus YGL240W, strain doc1, stronger effect = lower value 0.992 | locus YGL248W, strain PDE1, stronger effect = lower value 0.999 | locus YGL253W, strain hxk2, stronger effect = lower value 1 | locus YGR135W, strain pre9, stronger effect = lower value 1.06 | locus YGR252W, strain gcn5, stronger effect = lower value 1.04 | locus YHR013C, strain ard1, stronger effect = lower value 0.965 | locus YHR027C, strain rpn1, stronger effect = lower value 0.995 | locus YHR030C, strain SLT2, stronger effect = lower value 1 and 0.995 | locus YHR079C, strain IRE1 (second series), stronger effect = lower value 1.01 | locus YHR079C, strain IRE1, stronger effect = lower value 0.989 | locus YHR094C, strain hxt1, stronger effect = lower value 1.01 | locus YHR129C, strain ARP1, stronger effect = lower value 1.01 | locus YHR142W, strain chs7, stronger effect = lower value 0.994 | locus YHR200W, strain rpn10, stronger effect = lower value 1 | locus YIL066C, strain RNR3, stronger effect = lower value 0.992 | locus YIL073C, strain SPO22, stronger effect = lower value 1.07 | locus YIL125W, strain kgd1, stronger effect = lower value 0.994 | locus YIR030C, strain dcg1, stronger effect = lower value 1.01 | locus YJL092W, strain hpr5, stronger effect = lower value 0.983 | locus YJL095W, strain BCK1 (second series), stronger effect = lower value 0.988 | locus YJL095W, strain BCK1, stronger effect = lower value 1.01 and 0.984 | locus YJL115W, strain asf1, stronger effect = lower value 0.991 | locus YJL129C, strain trk1, stronger effect = lower value 1.01 | locus YJL134W, strain LCB3, stronger effect = lower value 1.01 | locus YJL154C, strain vps35, stronger effect = lower value 0.986 | locus YJL164C, strain tpk1, stronger effect = lower value 0.985 | locus YJL166W, strain qcr8, stronger effect = lower value 0.984 | locus YJL168C, strain set2, stronger effect = lower value 1 | locus YJL187C, strain SWE1 (second series), stronger effect = lower value 0.992 | locus YJL187C, strain SWE1, stronger effect = lower value 0.986
